# High-throughput results as filed in PubChem BioAssay.
# PDI turbidity = blocks human protein disulfide isomerase activity; PDI insulin aggregation turbidity, A650, 90 min; inhibition, % at 10 µM; 350,000 compounds, 0.052% hits; P07237;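 active means mean inhibition across replicates of 30% or more, whatever share of single replicates reach that level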
# SIRT5 block = inhibitors of human sirtuin-5 desuccinylase; Purified SirT5, succinyl-peptide AMC, trypsin-coupled fluorescence; inhibition, % at 15 µM; 330,000 compounds, 1.1% hits; in the data active means inhibition above about 15%
# Target sequence (Q9NXA8 whole entry, looked up): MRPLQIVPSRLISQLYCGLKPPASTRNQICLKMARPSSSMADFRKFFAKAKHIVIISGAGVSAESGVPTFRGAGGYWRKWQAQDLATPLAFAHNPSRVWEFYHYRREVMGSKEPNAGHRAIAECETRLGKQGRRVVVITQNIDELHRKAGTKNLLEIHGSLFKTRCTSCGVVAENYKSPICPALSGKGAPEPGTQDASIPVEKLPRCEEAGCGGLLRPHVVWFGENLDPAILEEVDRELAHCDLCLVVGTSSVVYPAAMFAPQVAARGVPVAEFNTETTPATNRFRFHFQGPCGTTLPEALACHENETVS
# ERp5 block = inhibitors of human ERp5; Q15084; ERp5 insulin aggregation, absorbance 650 nm, 90 min; inhibition, % at 9.99 µM; 350,000 compounds, 0.05% hits;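 active means mean replicate inhibition above about 25%, with every replicate also reaching it, limit read from the data, passing the limit was not always enough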
# DENV2 CPE = protects cells from dengue virus 2 cytopathic effect; CPE inhibition, % at 9.99 µM; AID 651640; 350,000 compounds, 1.7% hits; DENV2-infected cells, cytopathic effect rescue, plate reader; in the data active means CPE inhibition above about 20%, passing the limit was not always enough; tested in BHK-21 cells
# Rtt109 Vps75 = inhibitors of Candida albicans Rtt109/Vps75 histone acetyltransferase | 330,000 compounds, 0.16% hits | Q5AAJ8 | purified Rtt109/Vps75, ThioGlo CoA-SH fluorescence, 4 h | inhibition, % at 34.9 µM;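 active means inhibition of at least 50% in every replicate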
# Hits are given with their value; n = inactive; u = inconclusive; x = no result shown; ! = not confirmed by another sample. Hits are enriched below; roughly 2.3% of the tested compounds scored in any of these assays.
SMILES,PDI turbidity,SIRT5 block,ERp5 block,DENV2 CPE,Rtt109 Vps75
CCS(=O)(=O)N1CCCCN2[C@H](C1)[C@H](c1ccc(-c3cccc(C#N)c3)cc1)[C@@H]2CO,x,n,n,n,x
C=CCN1C(=O)N/C(=C/c2ccccc2OCC(=O)Nc2ccc(F)cc2)C1=O,n,n,n,22,u
COc1ccc(CN(C)C[C@H]2Oc3ccc(NS(=O)(=O)c4ccc(Cl)cc4)cc3CC(=O)N([C@@H](C)CO)C[C@@H]2C)cc1,x,27,n,25,x
O=C(NCc1ccccn1)C(=O)NCC1OCCN1S(=O)(=O)c1ccc(Br)cc1 (stereo not given),n,n,n,64,n
COc1ccc(-c2ccc([C@@H]3[C@@H](C#N)N[C@@H]3CO)cc2)cc1,x,n,n,n,x
COc1ccc(NC(=O)CN2c3cccc4cccc(c34)S2(=O)=O)cc1,n,x,x,x,n
C[C@@H]1CN([C@@H](C)CO)C(=O)c2cccc(NC(=O)C3CCCCC3)c2O[C@@H]1CN(C)C(=O)NC1CCCCC1,n,n,n,33!,n
C[C@H](CO)N1C[C@H](C)[C@H](CN(C)C(=O)Nc2ccccc2F)Oc2cc(-c3ccc(F)cc3)ccc2S1(=O)=O,x,n,n,25.9,x
C[C@@H]1CN([C@H](C)CO)C(=O)c2cc(/C=C/c3ccccc3)cnc2O[C@H]1CN(C)Cc1cccnc1,x,n,n,n,x
C[C@@H]1CN([C@@H](C)CO)C(=O)c2cc(-c3ccncc3)cnc2O[C@H]1CN(C)C(=O)NC1CCCC1,x,n,n,n,x
O=C(COC(=O)/C=C/c1ccc(S(=O)(=O)N2CCOCC2)cc1)NCc1ccc(Cl)cc1,n,25,n,n,n
COc1ccc(C#Cc2ccc([C@H]3[C@H](CO)N4CCCCN(C(=O)c5ccncc5)C[C@@H]34)cc2)cc1,x,n,n,47.4,x
C[C@@H]1CCCCO[C@H](CN(C)CC2CCCCC2)[C@H](C)CN([C@@H](C)CO)C(=O)c2cc(NC(=O)Cc3ccccc3)ccc2O1,x,n,n,n,x
CCCNC(=O)N1CC2(CCN(Cc3cccnc3)CC2)c2c(n(C)c3cc(OC)ccc23)[C@H]1CO,x,n,n,n,x
C[C@@H]1CN([C@H](C)CO)S(=O)(=O)c2ccc(C#Cc3cccc(F)c3)cc2O[C@@H]1CN(C)S(=O)(=O)c1ccccc1F,x,18,n,n,x
Cc1ccc(S(=O)(=O)N(C)C[C@H]2Oc3cc(C#Cc4ccncc4)ccc3S(=O)(=O)N([C@@H](C)CO)C[C@H]2C)cc1,x,18,n,64,x
Cc1noc(C)c1S(=O)(=O)Nc1ccc2c(c1)C(=O)N([C@@H](C)CO)C[C@H](C)[C@@H](CN(C)Cc1ccncc1)OCCCC[C@@H](C)O2,x,n,n,22,x
O=c1[nH]c2cc(Cl)c(Br)cc2o1,n,n,n,157,n
CSc1ccccc1NC(=O)c1cnccn1,n,x,x,x,n
COc1ccc(C2Nc3ccccc3C(=O)N2NS(C)(=O)=O)c(OC)c1 (stereo not given),n,15,n,n,n
COc1ccc(/C=C2\C(=O)NC(=O)c3ccccc32)cc1OC,n,x,n,n,n
CN(C)CC(=O)N1[C@H](CO)[C@H](c2ccc(C#CC3CCCC3)cc2)[C@@H]1C#N,x,n,n,n,x
Cc1cccc(CNC(=O)Cn2ccc3cc(S(=O)(=O)N4CCCC4)ccc32)c1,n,16,n,n,n
O=C(CCc1ccccc1)Nc1cccc([N+](=O)[O-])c1,n,n,n,n,x
Cc1ccc(S(=O)(=O)Nc2ccc3c(c2)C(=O)N([C@@H](C)CO)C[C@H](C)[C@@H](CN(C)C(=O)Nc2ccc(C(F)(F)F)cc2)OCCCC[C@@H](C)O3)cc1,x,18.1,n,n,x
O=C(C[C@H]1C=C[C@H](NC(=O)CC2CC2)[C@H](CO)O1)NCc1ccccc1,x,n,n,n,x
O=C(O)CCNc1ccc(NCCC(=O)O)c2c1C(=O)c1ccccc1C2=O,n,17,n,n,n
CC[C@@H](C)C(NC(=O)OC(C)(C)C)c1cn([C@@H](CCCCNC(=O)OC(C)(C)C)C(=O)N2CCN(C(=O)OC(C)(C)C)CC2)nn1 (stereo not given in full),n,16,n,n,n
O=C(Cc1ccccn1)NCC[C@H]1CC[C@H](NC(=O)c2ccccc2F)[C@@H](CO)O1,x,n,n,n,x
